# Results from article PMC5540273 (PLoS ONE, 2017).
# Tested on: PIK3CG
# Settings: concentration: 1 μM,replicates: in singlicate; n = 1
# 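Further: KINOMEscan kinase panel screen.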
row,SMILES,%Inh
1,CCCC(=O)Nc1n[nH]c2ncccc12 [SB-601436],7%
2,O=C(NOCC1CC1)c1cc(Br)c(F)c(F)c1Nc1ccc(I)cc1Cl,0%
3,CS(=O)(=O)Nc1ccc(-c2ccnc3[nH]ccc23)cc1 [GSK993273],7%
4,Cn1ccc2ncnc(Oc3ccc(NC(=O)Nc4cccc(C(F)(F)F)c4)c(Cl)c3)c21,0%
5,CN1CCN(CCCNc2nccc(-c3c(-c4ccc(F)cc4)nn4cc(C(N)=O)ccc34)n2)CC1 [GW622475],0%
6,O=C(Nc1cccc(C(F)(F)F)c1)c1cccc(Oc2ccc3nccn3n2)c1,94.2%
7,COc1ccc(Nc2nccc(N3CCC(NC(=O)c4cccc(C#N)c4)C3)n2)cc1 (centres unmarked) [GSK1379730],0%
8,Cc1ccc2c(-c3ccnc(Nc4ccc(C(F)(F)F)cc4)n3)cnn2n1 [GW819776],48%
9,CN1CCN(CCNc2nc3cc(Oc4ccc(NC(=O)Nc5cc(C(F)(F)F)ccc5F)cc4)ccc3[nH]2)CC1.Cl.Cl [GW768504],0%
10,Cc1n[nH]c2cc(Nc3ccnc(Nc4cccc(CN5CCOCC5)c4)n3)ccc12 [GW682569],6%
11,CN(c1ccc2c(c1)nc(NCc1ccc(F)cc1)n2C)c1ccnc(Nc2ccc(CS(C)(=O)=O)cc2)n1.Cl [GW813244],0%
12,CCOC(=O)N1CCC(n2cnc(-c3ccc(F)cc3)c2-c2ccnc(N)n2)CC1 [SB-219952],64%
13,O=C(Nc1cccc(Oc2ccc3nccn3n2)c1)Nc1cccc(C(F)(F)F)c1,18%
14,Cc1cccc(-c2nc(Nc3ccncc3)c3sccc3n2)n1 [GW869641],23%
15,C[C@@H](Oc1cc(-n2cnc3ccc(-c4ccncc4)cc32)sc1C(N)=O)c1ccccc1Cl [GSK483724],97.7%
16,CN(c1ccccc1CNc1nc(Nc2ccc3c(c2)CC(=O)N3)ncc1C(F)(F)F)S(C)(=O)=O,0%
17,C[C@@H]1CNc2c(sc3ccc4nc(-c5ccc(O)cc5)ccc4c23)C(=O)N1,11%
18,Cn1ccc2ncnc(Oc3ccc(NC(=O)Nc4ccnc(C(F)(F)F)c4)c(Cl)c3)c21,0%
19,CCn1c(-c2nonc2N)nc2cncc(Br)c21 [SB-738004],11%

row,SMILES,%Inh
1,N#Cc1cccc(C(=O)NC2CCN(c3ccnc(Nc4ccc(F)cc4)n3)C2)c1 (centres unmarked) [GSK1379708],0%
2,Cc1ccc(C(=O)Nc2ccc(Oc3ccc4nc(NC(=O)C5CC5)cn4c3)c(F)c2)c(=O)n1-c1ccccc1,0%
3,CCNCC(Cc1ccccc1)NC(=O)c1cc(Br)c(-c2ccnc3[nH]ccc23)s1.Cl.Cl (centres unmarked) [GSK1383280],0%
4,COc1cccc(C2=C(Nc3cccc(Cl)c3)C(=O)NC2=O)c1 [SB-341556],0%
5,NC(=O)c1ccc(-c2cc3ncnc(SCC(=O)O)c3s2)cc1,0%
6,Cc1ccc(CC(=O)N2CCc3cc(-c4cn(C)c5ncnc(N)c45)ccc32)cc1 [GSK2634758],0%
7,Cl.Nc1n[nH]c2cc(-c3ccccn3)ccc12 [GSK2189892],0%
8,CCn1c(-c2nonc2N)nc2cncc(CNC3CCNCC3)c21.Cl [SB-747651],0%
9,NC(=O)Nc1sc(-c2ccc(F)cc2)cc1C(N)=O [GW789449],1%
10,Cn1cc(-c2cccc3c(N)c(C(N)=O)nnc23)cn1,18%
11,CN(c1cccc(CNc2nc(Nc3ccc4c(c3)CC(=O)N4)ncc2C(F)(F)F)c1)S(C)(=O)=O,0%
12,CC(=O)Nc1nc2cnc(Nc3cc(NC(=O)c4cccc(CC(C)(C)C#N)c4)ccc3C)nc2s1,8%
13,c1ccc(Oc2ccc(Nc3ccnc4ccc(-c5ccccn5)cc34)cc2)cc1 [GW407034],0%
14,Cc1ccc(Nc2ccnc(Nc3ccc4c(c3)CS(=O)(=O)C4)n2)cc1O.Cl [GW579362],31%
15,CC(C)c1nc(-c2cccc(NS(=O)(=O)c3ccccc3)c2)c(-c2ccnc(Nc3ccc4c(c3)CN(C)CC4)n2)s1 [GSK1649598],4%
16,O=C(NCC1CC1)c1ccc(-c2cc(C(=O)NC3CC3)ccc2F)cc1 [GW810445],0%
17,CC(C)S(=O)(=O)N1CCN(Cc2ccc3c(c2)nc(NC(=O)c2ccsc2)n3C[C@H](O)c2ccccc2)CC1 [GW635815],0%
18,Cc1ccn2nc(-c3ccc(F)cc3)c(-c3ccncc3)c2c1.Cl [GW457859],1%

# Tested on: T1, PIK4CB
# T1 construct: gene PI4KB
# Settings: concentration: 1 μM,replicates: in singlicate; n = 1
row,SMILES,%Inh
1,CCCC(=O)Nc1n[nH]c2ncccc12 [SB-601436],12%
2,O=C(NOCC1CC1)c1cc(Br)c(F)c(F)c1Nc1ccc(I)cc1Cl,0%
3,CS(=O)(=O)Nc1ccc(-c2ccnc3[nH]ccc23)cc1 [GSK993273],10%
4,Cn1ccc2ncnc(Oc3ccc(NC(=O)Nc4cccc(C(F)(F)F)c4)c(Cl)c3)c21,0%
5,CN1CCN(CCCNc2nccc(-c3c(-c4ccc(F)cc4)nn4cc(C(N)=O)ccc34)n2)CC1 [GW622475],0%
6,O=C(Nc1cccc(C(F)(F)F)c1)c1cccc(Oc2ccc3nccn3n2)c1,39%
7,COc1ccc(Nc2nccc(N3CCC(NC(=O)c4cccc(C#N)c4)C3)n2)cc1 (centres unmarked) [GSK1379730],0%
8,Cc1ccc2c(-c3ccnc(Nc4ccc(C(F)(F)F)cc4)n3)cnn2n1 [GW819776],33%
9,CN1CCN(CCNc2nc3cc(Oc4ccc(NC(=O)Nc5cc(C(F)(F)F)ccc5F)cc4)ccc3[nH]2)CC1.Cl.Cl [GW768504],0%
10,Cc1n[nH]c2cc(Nc3ccnc(Nc4cccc(CN5CCOCC5)c4)n3)ccc12 [GW682569],81%
11,CN(c1ccc2c(c1)nc(NCc1ccc(F)cc1)n2C)c1ccnc(Nc2ccc(CS(C)(=O)=O)cc2)n1.Cl [GW813244],0%
12,CCOC(=O)N1CCC(n2cnc(-c3ccc(F)cc3)c2-c2ccnc(N)n2)CC1 [SB-219952],59%
13,O=C(Nc1cccc(Oc2ccc3nccn3n2)c1)Nc1cccc(C(F)(F)F)c1,0%
14,Cc1cccc(-c2nc(Nc3ccncc3)c3sccc3n2)n1 [GW869641],31%
15,C[C@@H](Oc1cc(-n2cnc3ccc(-c4ccncc4)cc32)sc1C(N)=O)c1ccccc1Cl [GSK483724],79%
16,CN(c1ccccc1CNc1nc(Nc2ccc3c(c2)CC(=O)N3)ncc1C(F)(F)F)S(C)(=O)=O,0%
17,C[C@@H]1CNc2c(sc3ccc4nc(-c5ccc(O)cc5)ccc4c23)C(=O)N1,0%
18,Cn1ccc2ncnc(Oc3ccc(NC(=O)Nc4ccnc(C(F)(F)F)c4)c(Cl)c3)c21,0%
19,CCn1c(-c2nonc2N)nc2cncc(Br)c21 [SB-738004],5%

row,SMILES,%Inh
1,N#Cc1cccc(C(=O)NC2CCN(c3ccnc(Nc4ccc(F)cc4)n3)C2)c1 (centres unmarked) [GSK1379708],0%
2,Cc1ccc(C(=O)Nc2ccc(Oc3ccc4nc(NC(=O)C5CC5)cn4c3)c(F)c2)c(=O)n1-c1ccccc1,0%
3,CCNCC(Cc1ccccc1)NC(=O)c1cc(Br)c(-c2ccnc3[nH]ccc23)s1.Cl.Cl (centres unmarked) [GSK1383280],12%
4,COc1cccc(C2=C(Nc3cccc(Cl)c3)C(=O)NC2=O)c1 [SB-341556],10%
5,NC(=O)c1ccc(-c2cc3ncnc(SCC(=O)O)c3s2)cc1,0%
6,Cc1ccc(CC(=O)N2CCc3cc(-c4cn(C)c5ncnc(N)c45)ccc32)cc1 [GSK2634758],0%
7,Cl.Nc1n[nH]c2cc(-c3ccccn3)ccc12 [GSK2189892],0%
8,CCn1c(-c2nonc2N)nc2cncc(CNC3CCNCC3)c21.Cl [SB-747651],15%
9,NC(=O)Nc1sc(-c2ccc(F)cc2)cc1C(N)=O [GW789449],18%
10,Cn1cc(-c2cccc3c(N)c(C(N)=O)nnc23)cn1,16%
11,CN(c1cccc(CNc2nc(Nc3ccc4c(c3)CC(=O)N4)ncc2C(F)(F)F)c1)S(C)(=O)=O,0%
12,CC(=O)Nc1nc2cnc(Nc3cc(NC(=O)c4cccc(CC(C)(C)C#N)c4)ccc3C)nc2s1,27%
13,c1ccc(Oc2ccc(Nc3ccnc4ccc(-c5ccccn5)cc34)cc2)cc1 [GW407034],0%
14,Cc1ccc(Nc2ccnc(Nc3ccc4c(c3)CS(=O)(=O)C4)n2)cc1O.Cl [GW579362],67%
15,CC(C)c1nc(-c2cccc(NS(=O)(=O)c3ccccc3)c2)c(-c2ccnc(Nc3ccc4c(c3)CN(C)CC4)n2)s1 [GSK1649598],33%
16,O=C(NCC1CC1)c1ccc(-c2cc(C(=O)NC3CC3)ccc2F)cc1 [GW810445],0%
17,CC(C)S(=O)(=O)N1CCN(Cc2ccc3c(c2)nc(NC(=O)c2ccsc2)n3C[C@H](O)c2ccccc2)CC1 [GW635815],0%
18,Cc1ccn2nc(-c3ccc(F)cc3)c(-c3ccncc3)c2c1.Cl [GW457859],0%
